Bioassay records (PubChem)
Vaccinia Venus: inhibitors of vaccinia virus (Venus reporter); Vaccinia virus Venus reporter expression, fluorescence; Potency, µM (highest dose often 36.5 µM), for inactives: at the top dose activity change, negative = inhibition, usual class: inhibitors; actives 0.46% (n = 330,000); calls by dose curve; tested in A549 cells; further: potency means the concentration at half of the fitted maximal effect; nearly all actives have a fitted effect of over 30% in size
HCMV inh: human cytomegalovirus inhibition; HFF cells, HCMV-luciferase reporter, 72 h; active compounds read low; activity change, negative = inhibition, % at 57.5 µM; actives 4.5% (n = 410,000); in the data active means activity change below about -60%; inconclusive means no clear call, values can overlap the other calls; inactive means above about -39%
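Two compound doses tested in HFFs infected with HCMV-luciferase, MOI 1 PFU/cell, 72 h at 37C. Lysate luminescence read with OneGlo; data normalized against buffer-only and 10uM Salinomycin inhibitor controls.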
FMDV inh: blocks foot and mouth disease virus. FMDV antiviral cell-based qHTS. Potency, µM (highest dose often 57.9 µM), for inactives: at the highest dose activity change, negative = inhibition, actives largely listed as inhibitors. actives 1.2% (n = 410,000). AID 1159524; calls by dose curve; tested in HEK293T cells; further: read-out not given here; potency means the concentration at half of the fitted maximal effect; nearly all actives have a fitted effect of over 45% in size
HCV inh: inhibitors of hepatitis C virus infection; Huh7.5.1 HCVcc-Cre infection, luciferase reporter, 44 h; actives 3.4% (n = 340,000); Potency, µM (series often up to 41.8 µM), for inactives: at the highest dose activity change, negative = inhibition, usual class: inhibitors; AID 651820; further: potency means the concentration at half of the fitted maximal effect
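Reporter virus HCVcc-Cre (~0.5 moi) infects cells exposed to compound; seeding density 1,000 cells/well with 4 h settling beforehand. Luminescence, 15 sec read, taken 44 h post-infection following a 15 min RT substrate incubation.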
Vaccinia mCherry: inhibitors of vaccinia virus infection (mCherry reporter signal) | Vaccinia virus mCherry reporter infection, fluorescence | actives 0.63% (n = 310,000) | Potency, µM (titrated, usually from 36.5 µM), inactives show at the top dose activity change, negative = inhibition, actives largely listed as inhibitors; calls by dose curve; tested in A549 cells; further: potency means the concentration at half of the fitted maximal effect; nearly all actives have a fitted effect of over 35% in size
Sm TGR inh: inhibitors of Schistosoma mansoni thioredoxin glutathione reductase; purified TGR, DTNB reduction, TNB absorbance 405 nm; Potency, µM (highest dose often 114 µM), for inactives: top-dose activity change, negative = inhibition, actives largely listed as inhibitors; actives 3% (n = 360,000); AID 485364; further: potency means the concentration at half of the fitted maximal effect; nearly all actives have a fitted effect of over 60% in size
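TGR 20 nM + NADPH 100 uM (dispensed conc.), cpd preinc 15 min RT; start with NADPH (500 uM addition) then DTNB (15 mM addition). Kinetic TNB absorbance, 405 nm filter. Four-parameter Hill fit across titration.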
* hit, by the source's call; i = inactive; u = inconclusive; x = no result given; [ ] = remark or other dose. Shown are actives, neighbours in structure and some others; about 9.3% of the full set was active somewhere. Unless noted, the call rests on the fitted dose curve; in most records, active means well fitted curve in the direction sought with a large enough effect; inconclusive means small, poorly fitted or top-dose-only effect, or another doubt; inactive means no such curve, though single readings can be large; an effect the other way counts as inactive or inconclusive. On the % scale 0 is the no-effect control and ±100 the full control effect.

SMILES | Vaccinia Venus | HCMV inh | FMDV inh | HCV inh | Vaccinia mCherry | Sm TGR inh
CC1O[C@@H](O[C@@H]2C(O)C[C@H](O[C@@H]3C(O)C[C@@H](OC4CC[C@@]5(C)C6CC[C@]7(C)C(C8=CC(=O)OC8)CC[C@@]7(O)C6CC[C@@H]5C4)OC3C)OC2C)CC(O)[C@H]1O (some centres undefined) | 0.28µM* | x | 0% | x | u | x
Cc1ccc(OCC(=O)Nc2ccc(-n3cnnn3)cc2)c(C)c1 | -22% | -27 | -7% | u | -5% | -13%
CCN(CC(=O)NC(C)(C)C)C(=O)c1ccccc1SCC(=O)NC1CCCCCCC1 | -16% | -8 | -20% | x | -6% | -4%
Cc1cccc(S(=O)(=O)c2cn(Cc3ccccc3)c3cc(N4CCCCC4C)c(F)cc3c2=O)c1 (centres undefined) | -20% | -40 | -6% | x | -7% | 0%
COc1ccc2oc(C)c(C(=O)Cn3ccnc3)c2c1 | -8% | -8 | -24% | 18% | -19% | -9%
Cc1cc(C)nc(SC2=CS(=O)(=O)c3ccccc32)n1 | 2µM* | -6 | u | -33% | 13µM* | -23%
COc1cc([C@@H]2c3cc4c(cc3C[C@H]3COC(=O)[C@@H]32)OCO4)cc(OC)c1O | u | x | x | x | 10µM* | x
COc1ccc(S(=O)(=O)N2CCN(Cc3cccs3)CC2)cc1OC | -10% | u | u | 5% | -4% | x
CC(C)(C)c1ccc(/C([O-])=C(/C(=S)NCc2ccco2)[n+]2ccccc2)cc1 | x | x | x | x | x | 56µM*
COc1ccc(-n2cc(CNC3CCN(C)CC3)c(-c3cccc(F)c3)n2)cc1 | u | -39 | 6% | 11µM* | u | -6%
Cc1ccc(C(=O)N2CCN(c3nc4ccccc4n3C)CC2)cc1 | x | -62* | u | -26% | x | -10%
Cc1nc(N2CCC(C)CC2)c2oc3ccccc3c2n1 | u | u | u | u | i[1.46 µM] | 1%
CCn1nc(C(=O)NCC(c2cccs2)N2CCOCC2)c2ccccc2c1=O (centres undefined) | -20% | -28 | 0% | 20% | -11% | 0%
O=C(Nc1ccc(-n2cccn2)cc1)C1CCCCN1Cc1cccc2c1OCO2 (centres undefined) | x | -68* | -16% | -10% | x | 2%
Clc1ccc(-c2ccc(C=Nc3ccc(N4CCOCC4)cc3)o2)c(Cl)c1 | -12% | -26 | 6% | 6% | -16% | 4%
CCOC(=O)N1CCC(N(CCN(C)C)C(=S)Nc2ccc(Oc3ccccc3)cc2)CC1 | -18% | u | -18% | 11µM* | -10% | 1%
Cc1ccc2nc(NC(=O)c3ccccc3F)sc2c1 | -13% | 60 | -15% | u | i | -1%
CCc1noc(C)c1C(=O)OCC(=O)Nc1c(F)cccc1F | -12% | -13 | 4% | 5% | i | 1%
Cc1ccc(-c2csc3ncnc(Sc4nnc(CN5CCCCCC5=O)o4)c23)cc1 | x | -70* | 14µM* | u | x | -30%
Cc1nc2ccc(NS(=O)(=O)c3ccc4c(c3)OCCO4)cc2s1 | u | -33 | -13% | 3.2µM* | x | 1%
COCCN(C(=O)CSc1ncn[nH]1)c1c(N)n(Cc2ccccc2)c(=O)[nH]c1=O | 2% | -22 | -24% | 8% | -13% | -7%
c1cncc(-c2nc(NCC3CCCO3)c3ccccc3n2)c1 (centres undefined) | -2% | x | 3% | u | i | -10%
O=C(CSc1nc2[nH]ncc2c(=O)[nH]1)Nc1ccccc1C(F)(F)F | -12% | -10 | -6% | 3% | -11% | 1%
CN(C)CC1CCCCC1OC(=O)c1ccc(Cl)cc1Cl (centres undefined) | x | -61* | -13% | u | x | 0%
CC1=CC2C(C(O)CC3(C)C2CC(C)C32OCOC23COCO3)C2(C)C/C(=C\O)C(=O)C=C12 (centres undefined) | 13µM* | -99* | 40µM* | u | u | x
SMILES | Vaccinia Venus | HCMV inh | FMDV inh | HCV inh | Vaccinia mCherry | Sm TGR inh
N#CC1C(=O)NC(c2ccccc2)=CC1c1ccccc1 (centres undefined) | -7% | -22 | -18% | 1% | u | x
COc1ccc(CCNC(=O)CC2(CC3=NS(=O)(=O)c4ccccc4N3)CCCC2)cc1OC | x | -8 | 21% | u | x | -17%
COc1ccc(C)cc1NCc1cccc(OC)c1OC | x | 30 | -16% | -10% | x | -8%
CCN1CCc2c(sc(-n3cccc3)c2C(C)NC(=O)Nc2ccccc2C)C1 (centres undefined) | -7% | -67* | 27% | x | -6% | -35%
CCOC(=O)C1CCCN(C(=O)c2ccccc2)CC1 (centres undefined) | -5% | -22 | -11% | x | 8% | x
CCOC(=O)COc1ccc(S(=O)(=O)NCc2ccncc2)cc1 | -14% | -19 | x | 14% | -12% | 2%
CC1(C)CC(=O)C=C(c2ccc(COC(=O)c3ccc(-c4ccccc4)cc3)cc2)C1=O | -7% | 15 | -22% | x | i | x
Cc1cc(C)nc(NNS(=O)(=O)c2ccc(Cl)cc2)n1 | -8% | -61* | 2% | -27% | -13% | x
COc1ccccc1-c1cc(C(F)(F)F)nc(S(=O)(=O)CCCC(=O)Nc2cc(Br)ccc2O)n1 | -5% | 55 | 18% | x | -12% | -15%
c1ccc(-c2ccc(CN3Cc4ccccc4-n4nncc4C3)cc2)cc1 | -19% | -14 | u | x | -29% | x
Cc1nn(-c2ccccc2)c(C)c1/C=N/NC(=O)c1cc(C(C)(C)C)[nH]n1 | u | 9 | 0% | u | x | 2%
O=C(O)c1ccc(/C=N\Nc2ccc(S(=O)(=O)N3CCOCC3)cc2[N+](=O)[O-])cc1 | x | -1 | 4% | 7% | x | 45µM*
CC(C)c1ccc(NC(=O)CNC(=O)Cn2ccc3ccccc3c2=O)cc1 | 0% | 4 | 16% | 20% | -7% | -5%
Cc1ccc(S(=O)(=O)N2CCCOC2CNC(=O)C(=O)NCc2ccc3c(c2)OCO3)cc1 (centres undefined) | -24% | -11 | -19% | -25% | -24% | 1%
Cc1cc(C)c(C(=O)/C=C/c2cccc3ccccc23)c(=O)[nH]1 | 8.9µM* | -104* | u | 11µM* | 5µM* | -14%
COc1ccc(C(=O)/C=C/c2ccccc2)c(OC)c1 | u | -68* | -17% | -1% | u | 7%
COc1ccc(C(=O)NC(=S)NCCc2ccccc2)cc1 | -10% | -17 | 26% | 10% | i | x
